In test [1] the test system is S. cerevisiae SK1 pCDA2-eGFP (USY613), sporulating. As to the kind of experiment: CDA2-GFP sporulation assay sensitivity score (z-score vs DMSO controls); higher = stronger inhibition of sporulation, active = hit call of the paper.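 Note: active if sensitivity score above 5.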
Test [2] deals with S. cerevisiae NKY1551 his4x/his4B, sporulating. As to the kind of experiment: HIS4 meiotic recombination assay sensitivity score (z-score vs DMSO controls); higher = stronger inhibition of sporulation/recombination, active = hit call of the paper.
Test [3] concerns S. cerevisiae AD1-9 (efflux-pump deficient), vegetative growth in YPD. The test is described as follows: growth sensitivity score (doubling time z-score vs DMSO controls); higher = slower growth, strongly negative scores also mark growth inhibition (complete suppression), active = hit call of the paper. The method, boiled down: (§1)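 Rich medium in microtiter plates was seeded with Saccharomyces cerevisiae strains BY4741 and AD1-9 at an OD600 of 0.065, and compounds were added as a 1:100 dilution of DMSO stock. A Tecan GENios reader recorded optical density every 15 min for 24 hours, with eight solvent-only wells in each experiment. Average doubling time was the time to reach a set generation point divided by generation number. The growth sensitivity score was the compound mean minus the solvent-only mean, divided by the solvent-only standard deviation.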

Test [4] deals with S. cerevisiae BY4741 (wild-type), vegetative growth in YPD. Described as above. The method, boiled down: as §1

We go through 31 compounds from the supplement of paper PMC3414501.

Structures can show the parent of a compound that is named as a salt.
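Throughout, for HIS4 meiotic recombination assay sensitivity score (z-score vs DMSO controls): active if sensitivity score above 5.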

For `CC(C)NCC(O)COc1ccc(CCOCC2CC2)cc1` (centres undefined) [Betaxolol hydrochloride] (stock concentration (mM, diluted 1:100): 10), the “CDA2-GFP sporulation assay sensitivity score” value in test [1] is 7.8 (active). For the same compound, the “HIS4 meiotic recombination assay sensitivity score” value in test [2] is -0.58 (inactive). In addition, the growth sensitivity score in test [3] is -0.35 (inactive); in test [4] it was 0.42 (inactive).
On to `CCN(CC)CC(=O)Nc1c(C)cccc1C` [Lidocaine] (stock concentration (mM, diluted 1:100): 9.6), for which, in test [1], the “CDA2-GFP sporulation assay sensitivity score” value is 0.09 (inactive). Further, the “HIS4 meiotic recombination assay sensitivity score” value in test [2] was -2.75 (inactive). Further, the growth sensitivity score was -0.9 (inactive) in test [3] and -0.16 (inactive) in test [4].
The matching figures for `C[C@@H]1O[C@@H](OC[C@H]2O[C@@H](Oc3c(-c4ccc(O)c(O)c4)oc4cc(O)cc(O)c4c3=O)[C@H](O)[C@@H](O)[C@@H]2O)[C@H](O)[C@H](O)[C@H]1O` [Rutin] (stock concentration (mM, diluted 1:100): 10): -0.59 (inactive), -1.04 (inactive), 0.28 (inactive) and -2.67.
With `CC(C)c1nc(CN(C)C(=O)N[C@H](C(=O)N[C@@H](Cc2ccccc2)C[C@H](O)[C@H](Cc2ccccc2)NC(=O)OCc2cncs2)C(C)C)cs1` [Ritonavir] (stock concentration (mM, diluted 1:100): 10), the “CDA2-GFP sporulation assay sensitivity score” value in test [1] is -0.68 (inactive). Also, the “HIS4 meiotic recombination assay sensitivity score” value in test [2] was -1.41 (inactive). For the same compound, the growth sensitivity score in test [3] is 8.8 (active); in test [4], -0.97 (inactive).
As for `O=C(c1ccc(F)cc1)C1CCN(CCn2c(=S)[nH]c3ccccc3c2=O)CC1` [Altanserin] (stock concentration (mM, diluted 1:100): 10), in test [1], the “CDA2-GFP sporulation assay sensitivity score” value was 2.43 (inactive). For the same compound, the “HIS4 meiotic recombination assay sensitivity score” value in test [2] was -0.6 (inactive). Also, the growth sensitivity score in test [3] is -0.28 (inactive); in test [4] it was -0.21 (inactive).
On to `COCCCOc1ccnc(C[S+]([O-])c2nc3ccccc3[nH]2)c1C` (centres undefined) [Rabeprazole] (stock concentration (mM, diluted 1:100): 10.6), for which the “CDA2-GFP sporulation assay sensitivity score” value in test [1] is 11.4 (active). Also, in test [2], the “HIS4 meiotic recombination assay sensitivity score” value was 3.07 (inactive). Moreover, the figures for the growth sensitivity score in test [3] and in test [4] were 31.5 (active) and 12.2 (active), respectively.
Consider `COc1ccc2[nH]c([S+]([O-])Cc3ncc(C)c(OC)c3C)nc2c1` (centres undefined) [Omeprazole] (stock concentration (mM, diluted 1:100): 10), for which the “CDA2-GFP sporulation assay sensitivity score” value in test [1] is 6.11 (inactive). In test [2], the “HIS4 meiotic recombination assay sensitivity score” value was -1.05 (inactive). The growth sensitivity score in test [3] was -3.25; in test [4], 0.39 (inactive).
With `CC(Oc1c(Cl)cccc1Cl)C1=NCCN1` (centres undefined) [Lofexidine hydrochloride] (stock concentration (mM, diluted 1:100): 10), the “CDA2-GFP sporulation assay sensitivity score” value in test [1] is 7.06 (inactive). For the same compound, in test [2], the “HIS4 meiotic recombination assay sensitivity score” value is 1.48 (inactive). Moreover, the growth sensitivity score in test [3] is -0.79 (inactive); in test [4] it was 0.09 (inactive).
As to `COCC1=C(C(=O)OC(C)OC(=O)OC(C)C)N2C(=O)[C@@H](NC(=O)/C(=N\OC)c3csc(N)n3)[C@H]2SC1` (some centres undefined) [Cefpodoxime proxetil] (stock concentration (mM, diluted 1:100): 7.7), the “CDA2-GFP sporulation assay sensitivity score” value in test [1] is -0.83 (inactive). Moreover, in test [2], the “HIS4 meiotic recombination assay sensitivity score” value was -1.5 (inactive). Also, the growth sensitivity score in test [3] is -0.15 (inactive); in test [4] it was -1.13 (inactive).
Taken in the same sequence, the figures for `NC1CCN(c2cccc(Cl)n2)CC1` (stock concentration (mM, diluted 1:100): 10) were 13.8 (active), 2.37 (inactive), -0.47 (inactive) and -0.16 (inactive).
Take `CN(CCOc1ccc(CC2SC(=O)NC2=O)cc1)c1ccccn1` (centres undefined) [Rosiglitazone maleate] (stock concentration (mM, diluted 1:100): 7.6): the “CDA2-GFP sporulation assay sensitivity score” value in test [1] is 1.38 (inactive). The “HIS4 meiotic recombination assay sensitivity score” value in test [2] is 0.95 (inactive). In addition, the growth sensitivity score in test [3] was 2.19 (active); in test [4] it was 1.82 (inactive).
The matching figures for `CC(C)Oc1ccc2c(=O)c(-c3ccccc3)coc2c1` [Ipriflavone] (stock concentration (mM, diluted 1:100): 10): -1.58 (inactive), -1.16 (inactive), 3.44 (active) and -0.15 (inactive).
Taken in the same sequence, the figures for `O=C1CC2(CCCC2)CC(=O)N1CCNCC1COc2ccccc2O1` (centres undefined) (stock concentration (mM, diluted 1:100): 10) were 19.1 (active), -0.57 (inactive), 3.73 (active) and 1.45 (inactive).
The matching figures for `O=C1[C@H]2CCCC[C@H]2C(=O)N1CCCCN1CCN(c2nsc3ccccc23)CC1` [Perospirone hydrochloride] (stock concentration (mM, diluted 1:100): 9.4): 2.69 (inactive), -2.62 (inactive), 2.19 (active) and 3.13 (active).
Turning to `O=C1N(c2ccccc2)c2ccccc2C1(Cc1ccncc1)Cc1ccncc1` (stock concentration (mM, diluted 1:100): 10), in test [1], the “CDA2-GFP sporulation assay sensitivity score” value was 0.26 (inactive). Further, the “HIS4 meiotic recombination assay sensitivity score” value in test [2] was 0.8 (inactive). In addition, the growth sensitivity score in test [3] is 8.78 (active); in test [4], 1.8 (inactive).
Turning to `O=C1C(c2c(O)[nH]c3ccccc23)=Nc2ccccc21` [Indarubicin] (stock concentration (mM, diluted 1:100): 10), the “CDA2-GFP sporulation assay sensitivity score” value in test [1] is 9.61 (inactive). Moreover, the “HIS4 meiotic recombination assay sensitivity score” value in test [2] is -1.36 (inactive). Further, the growth sensitivity score was -1.23 (inactive) in test [3] and -1.62 (inactive) in test [4].
Taken in the same sequence, the figures for `C[C@@H]1C[C@H]2[C@@H]3CCC4=CC(=O)C=C[C@]4(C)[C@@]3(F)[C@@H](O)C[C@]2(C)[C@H]1C(=O)CO` [Desoximetasone] (stock concentration (mM, diluted 1:100): 10) were 0.62 (inactive), -1.12 (inactive), 2.17 (active) and 1.97 (inactive).
Taken in the same sequence, the figures for `OC[C@H]1O[C@@H](n2cnc3c(N[C@H]4CCC[C@@H]4O)ncnc32)[C@@H](O)C1O` (some centres undefined) (stock concentration (mM, diluted 1:100): 10) were 2.98 (inactive), 1.26 (inactive), -0.69 (inactive) and -0.79 (inactive).
Taken in the same sequence, the figures for `CN(C)CCC(c1ccc(Cl)cc1)c1ccccn1` (centres undefined) [Chlorpheniramine] (stock concentration (mM, diluted 1:100): 10) were -1.3 (inactive), 5.73 (active), -0.6 (inactive) and -0.56 (inactive).
Turning to `CC(C)c1ccc2oc3nc(N)c(C(=O)O)cc3c(=O)c2c1` [Amlexanox] (stock concentration (mM, diluted 1:100): 10), the “CDA2-GFP sporulation assay sensitivity score” value in test [1] is -0.73 (inactive). Moreover, the “HIS4 meiotic recombination assay sensitivity score” value in test [2] was 0.07 (inactive). Moreover, the growth sensitivity score in test [3] was 0.42 (inactive); in test [4] it was 1.8 (inactive).
The matching figures for `COc1ccccc1OCC(O)CN1CCN(CC(=O)Nc2c(C)cccc2C)CC1` (centres undefined) [Ranolazine dihydrochloride] (stock concentration (mM, diluted 1:100): 8.6): -1.05 (inactive), -1.05 (inactive), -1.41 (inactive) and -0.31 (inactive).
For the compound `CC(C)(C)NC(=O)[C@@H]1CN(Cc2cccnc2)CCN1C[C@@H](O)C[C@@H](Cc1ccccc1)C(=O)N[C@H]1c2ccccc2C[C@H]1O` [Indinavir sulphate] (stock concentration (mM, diluted 1:100): 8.6), the “CDA2-GFP sporulation assay sensitivity score” value in test [1] is -1.29 (inactive). The “HIS4 meiotic recombination assay sensitivity score” value in test [2] was -1.36 (inactive). For the same compound, the growth sensitivity score in test [3] is -2.58; in test [4] it was 0 (inactive).
Regarding `Cc1sc(N)c(C(=O)c2cccc(C(F)(F)F)c2)c1C` (stock concentration (mM, diluted 1:100): 10), the “CDA2-GFP sporulation assay sensitivity score” value in test [1] was 11.1 (active). Further, in test [2], the “HIS4 meiotic recombination assay sensitivity score” value was 1.22 (inactive). Further, the results for the growth sensitivity score in test [3] and in test [4] were 143 (active) and 9.52 (active), respectively.
Turning to `CC[C@@H]1C(=O)OC[C@@H]1Cc1cncn1C` [Pilocarpine hydrochloride] (stock concentration (mM, diluted 1:100): 10), the “CDA2-GFP sporulation assay sensitivity score” value in test [1] is 1.83 (inactive). In test [2], the “HIS4 meiotic recombination assay sensitivity score” value was -0.54 (inactive). Also, the results for the growth sensitivity score in test [3] and in test [4] were 0.16 (inactive) and 0.72 (inactive), respectively.
The matching figures for `CN1[C@@H](CC(=O)c2ccccc2)CCC[C@H]1C[C@H](O)c1ccccc1` [Lobeline hydrochloride] (stock concentration (mM, diluted 1:100): 10): 2.99 (inactive), 0.57 (inactive), -1.96 (inactive) and 0.72 (inactive).
Taken in the same sequence, the figures for `C[C@]12CC[C@@H]3c4ccc(O)cc4CC[C@H]3[C@@H]1CC[C@@H]2O` [Beta-Estradiol] (stock concentration (mM, diluted 1:100): 10) were 0.49 (inactive), -2.13 (inactive), 10.3 (active) and 3.35 (active).
`CCCN1CCCC[C@H]1C(=O)Nc1c(C)cccc1C` [Ropivacaine hydrochloride] (stock concentration (mM, diluted 1:100): 7.7): in test [1], the “CDA2-GFP sporulation assay sensitivity score” value was 3.5 (inactive). In addition, the “HIS4 meiotic recombination assay sensitivity score” value in test [2] was 2.62 (inactive). In addition, the results for the growth sensitivity score in test [3] and in test [4] were -2 (inactive) and -0.74 (inactive), respectively.
As for `CN(C)CCCC1(c2ccc(F)cc2)OCc2cc(C#N)ccc21` (centres undefined) [Citalopram hydrobromide] (stock concentration (mM, diluted 1:100): 7.9), the “CDA2-GFP sporulation assay sensitivity score” value in test [1] was -1.83 (inactive). For the same compound, the “HIS4 meiotic recombination assay sensitivity score” value in test [2] was 7.31 (active). Besides, the results for the growth sensitivity score in test [3] and in test [4] were 0.63 (inactive) and -0.04 (inactive), respectively.
The matching figures for `CC(C)c1ccc2c(c1)c(SC(C)(C)C)c(CC(C)(C)C(=O)O)n2Cc1ccc(Cl)cc1` [Tocris-1311] (stock concentration (mM, diluted 1:100): 10): 11.2 (active), -0.42 (inactive), 6.29 (active) and -0.4 (inactive).
Regarding `CO[C@H]1O[C@@H]2O[C@@]3(C)CC[C@H]4[C@H](C)CC[C@@H]([C@H]1C)[C@@]24OO3` [Artemether] (stock concentration (mM, diluted 1:100): 10), the “CDA2-GFP sporulation assay sensitivity score” value in test [1] was 7.92 (inactive). Also, the “HIS4 meiotic recombination assay sensitivity score” value in test [2] is -0.64 (inactive). Also, the values for the growth sensitivity score in test [3] and in test [4] were 9.66 (active) and 17.6 (active), respectively.
As for `COc1ccc(CC2c3cc(OC)c(OC)cc3CC[N+]2(C)CCC(=O)OCCCCCOC(=O)CC[N+]2(C)CCc3cc(OC)c(OC)cc3C2Cc2ccc(OC)c(OC)c2)cc1OC` (centres undefined) [Atracurium besylate] (stock concentration (mM, diluted 1:100): 10), the “CDA2-GFP sporulation assay sensitivity score” value in test [1] was 17.9 (active). Further, the “HIS4 meiotic recombination assay sensitivity score” value in test [2] was 0.87 (inactive). For the same compound, the growth sensitivity score in test [3] was -2.52; in test [4] it was -0.31 (inactive).
